Results on 40 compounds are retold here after PubChem BioAssay (NCI).

Compounds without any hit were thinned out: in the full panel of roughly 83,000, 20% have a hit.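 Activity criterion: percent growth below 10, measured after cells in 96-well plates were exposed to a single compound concentration for 48 hours.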 Unmarked numbers belong to inactive results. Active and inactive are the calls of the source.

In the experiment the test system is A498 renal. Briefly: NCI-60 one-dose screen, 48 h (100 = growth as untreated, 0 = no growth, -100 = all killed). To be noted: 10 µM. The protocol: Growth inhibition of the A498 human tumor cell line is measured as a screen for anti-cancer activity. Cells are grown in 96 well plates and exposed to the test compound for 48 hours. Compounds are tested at a single concentration, which is 10^-5 M for most compounds. The reported endpoint is percent growth (GI% or GIPRCNT), where numbers from 0 - 100% represent growth inhibition, and numbers from -100% - 0 represent cell death. For example, a value of 40 represents 60% growth inhibition. A value of 0 means no net growth occurred over the course of the experiment. A value of -40 indicates 40% of cells at the beginning of the experiment died by the end of the experiment. A value of -100 means all cells are dead at the end of the experiment.
NCI-60 Human Tumor Cell Lines Screen was performed using the standard one-dose NCI protocol, which is described in more detail at https://dtp.cancer.gov/discovery_development/nci-60/default.htm.
Compounds with GIPRCNT values below 10 were considered active. Activity score was based on GIPRCNT using the following formula: […]
Score is 0 for GIPRCNT values of 100 or above, 50 for GIPRCNT values of 0, and 100 for GIPRCNT values of -100.
On to `COc1cc(NS(C)(=O)=O)ccc1Nc1c2ccc(Cl)cc2nc2c(OC)cccc12`, for which the growth is -8.95% (active).

On to `N#CN1CC[C@H](C(=O)Nc2ncc(-c3ccccc3)s2)C1`, for which the growth was -47% (active).

For `COc1ccc(C2C=C(c3ccc(OC)c(OC)c3)N=C3SC=CN32)c(Br)c1` (stereo not given), the growth was 74%.

`CCN(CC)CCOC(=O)c1ccc(N=Nc2ccc(O)c(OC)c2)cc1`: the growth is 80.8%.

As for `Nc1ncc(-c2ccc(C(F)(F)F)cc2)c(NC2CCCCCC2)n1`, the growth was 58.8%.

As for `COc1ccc(-c2csc(-c3cc(Cl)cc(Cl)c3Cl)n2)cc1`, the growth was 52.1%.

As for `COc1ccc(/C=C(\c2cc(OC)c(OC)c(OC)c2)c2nnc(-c3cccs3)o2)cc1`, the growth is 71.4%.

`Nc1nc(SCC#CCCl)c2[nH]cnc2n1`: the growth was 53.8%.

Consider `Nc1c(CNCc2nnn(Cc3ccccc3)c2N)nnn1Cc1ccccc1`, for which the growth is 98.4%.

As to `N#C/C(=C\N1C(=O)/C(=C/c2cccc([N+](=O)[O-])c2)SC1=S)c1nc2ccccc2s1`, the growth is 71.8%.

`CCOC(=O)[C@@H]1[C@H](c2ccccc2)[C@H]([N+](=O)[O-])[C@H](c2cn(-c3ccccc3)nc2C)N1Cc1ccccc1`: the growth was 97.6%.

`COc1ccc(Nc2nc(NCc3ccccc3)c3ccccc3n2)cc1`: the growth is 38.9%.

Consider `COCCOC(=O)NC(=O)Nc1ccc(C(=O)c2ccc(Cl)cc2)cc1`, for which the growth was 19.3%.

With `O=C(Nc1cccc(-c2nc3ccccc3[nH]2)c1)c1cccc(NC(=O)c2ccco2)c1`, the growth is 83.6%.

Turning to `COc1cc(C2C=C(c3ccc(Cl)c(Cl)c3)N=C3SC(C)=CN32)cc(OC)c1OC` (stereo not given), the growth is 74%.

Take `CCN(CC)CCCOC(=O)Nc1ccccc1Cl`: the growth was 97.7%.

Regarding `O=[N+]([O-])c1cc2ncccc2c2ncccc12`, the growth was 111%.

As to `O=C(O)CNS(=O)(=O)c1ccc(OCCOc2ccc(S(=O)(=O)NCC(=O)O)cc2)cc1`, the growth is 96.4%.

On to `COc1cc(C2C=C(c3ccc(Cl)cc3)N=C3SC(C)=CN32)cc(OC)c1OC` (stereo not given), for which the growth was 86.1%.

Regarding `COc1ccc(NC(=O)c2sc3nc4c(cc3c2N)C(O)CCC4)cc1` (stereo not given), the growth is -8.3% (active).

Take `COc1cc(-c2c(C#N)c(N)n3c(nc4ccccc43)c2C#N)cc(Br)c1OC`: the growth is 67.1%.

On to `COc1cc(-c2cc(-c3ccc(C)cc3)nc3nc(N)[nH]c(=O)c23)ccc1Oc1ccnc2cc(Cl)ccc12`, for which the growth is 73.4%.

For the compound `CCOC(=O)[C@@H](Cc1ccccc1)NC(=O)c1[nH]c2ccc(Cl)cc2c(=O)c1C`, the growth was 143%.

In the case of `CCOc1nc(-c2ccccc2)cc2c(O)c(C(=O)NC(C)C)[nH]c(=O)c12`, the growth is 100%.

As to `C=CCc1cc(Nc2c3ccc(Cl)cc3nc3ccc(OC)cc23)cc(CN(CC)CC)c1O`, the growth is 20.6%.

As to `O=C(Nc1ccc(OS(=O)(=O)Cc2ccccc2)cc1)C12CC3CC(CC(C3)C1)C2`, the growth was 83.1%.

For the compound `O=C(c1ccc(Cl)cc1)c1no[n+]([O-])c1C(=O)c1ccc(Cl)cc1`, the growth is 106%.

Turning to `O=C1/C(=C/c2cccs2)CCC/C1=C\c1cccs1`, the growth was 74.8%.

Consider `CCCCCN(CCCCC)C(C)C(O)c1ccc2cc(Cl)c3ccccc3c2c1` (stereo not given), for which the growth is 83.1%.

Consider `N/C(=N\O)c1cn(C2OC(CO)C(O)C2O)c2ncnc(N)c12` (stereo not given), for which the growth was -56.3% (active).

For the compound `CCCCCCCC/C=C/CCCCCCCCC1=NCCN1CCO`, the growth was 84.7%.

With `Nc1nsc(C(=O)c2ccc(O)cc2)n1`, the growth was 115%.

For `C=CCOc1ccc2c(c1)CC[C@@H]1[C@@H]2CC[C@]2(C)C(=O)/C(=N/O)C[C@@H]12`, the growth is 50.2%.

As to `COc1c(-c2c3sc(=O)[nH]c3nc3c2c(=O)[nH]n3C(C)C)cc2c(c1OC)OCO2`, the growth is 57.2%.

On to `O=C(COCc1c(-c2ccccc2)no[n+]1[O-])Nc1nc(-c2ccc(Cl)cc2)cs1`, for which the growth is 97.9%.

Consider `CCC(OC(=O)CC(C)C)c1ccccc1` (stereo not given), for which the growth was 102%.

With `COc1ccc(/C(=C/c2cc(OC)c(OC)cc2[N+](=O)[O-])C(=O)O)cc1`, the growth is 105%.

Turning to `Cc1nc(Nc2nc3ccccc3o2)nc(-c2cccc([N+](=O)[O-])c2)c1C(=O)Nc1ccc(F)c(Cl)c1`, the growth is -37.2% (active).

With `COc1ccc2c(c1)/C(=C/c1cc(OC)c(OC)c(OC)c1)C(=O)N2C`, the growth is 23.4%.

`O=C(N/N=C\c1cc(Cl)ccc1O)c1ccncc1`: the growth was 104%.
